# According to PubChem BioAssay (NCI):
# This is part of a sample that, as a whole, favours compounds with a hit. Of some 83,000 tested, about 20% had one in any assay.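 A percent growth of 40 corresponds to 60% growth inhibition; 0 means no net growth; -100 means all cells died. Active threshold: below 10.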 Unmarked numbers belong to inactive results. The source made the active and inactive calls.
# Tested on: MDA-MB-435 melanoma
# Experiment: NCI-60 one-dose screen, 48 h (100 = growth as untreated, 0 = no growth, -100 = all killed)
# Details: 10 µM unless noted
row,Compound,growth
1,CCOC(=O)C1CCN(S(=O)(=O)/N=C2/NC(=O)NC2=C(Cl)Cl)CC1,-7.61% (active)
2,COc1ccc(-c2cc(-c3nnc(SCC(=O)Nc4ccc(/C(C)=N\O)cc4)o3)c3ccccc3n2)cc1,110%
3,COc1ccc(-c2cs/c(=N\N=C\c3ccc(O)cc3O)n2/N=C/c2ccc(O)cc2O)cc1,-32.8% (active)
4,CCC1=C[C@H]2CN(CCc3c([nH]c4ccccc34)[C@@](C(=O)OC)(c3cc4c(cc3OC)N(C)[C@H]3[C@@](O)(C(=O)OC)[C@H](OC(C)=O)[C@]5(CC)[C@@H]6C[C@@H]6CN6CC[C@]43[C@@H]65)C2)C1,-32.6% (active)
5,COCCOCCOCc1n(Cc2ccc3ccccc3n2)c2ccccc2[n+]1Cc1ccc2ccccc2n1,11%
6,CCOC(=O)NCCc1nc2c([nH]1)c(=O)n(C)c(=O)n2C,101%
7,COc1ccc(-c2cn(-c3ccc(Cl)cc3)c(=S)[nH]2)cc1OC,86.1%
8,O=C(Nc1nccs1)c1noc2ccccc12,105%
9,CCOC(=O)c1c(C)nc2c(c1N)/C(=C/c1ccccn1)C(=O)N2Cc1ccccc1,11.2%
10,COc1ccc(Cl)c([N+](=O)[O-])c1,99.6%
11,Cn1c2ccccc2c2c(OC(=O)c3ccccc3)c3c(nc21)-c1ccccc1C3,104%
12,O=[N+]([O-])c1ccc(Oc2ccc(-c3ccccc3)cc2)cc1,101%
13,CNC(=O)c1cc(Oc2ccc3c(c2)sc2nc(-c4ccc(NC(C)=O)cc4)cn23)ccn1,3.75% (active)
14,COc1ccc2nc(-c3ccc(Cl)cc3)cc(-c3nnc(SCC(=O)Nc4ccc(/C(C)=N\O)cc4)o3)c2c1,16.4%
15,C#Cc1ccccc1NC(=O)c1sc2nc3c(cc2c1N)CCCCCC3,74.5%
16,CN(C)CCCn1c2c(c3cc(-c4cccc(S(N)(=O)=O)c4)ccc3c1=O)C(=O)c1ccccc1-2,80.3%
17,Clc1ccc2c(NCCCNC3CCCCC3)ccnc2c1,84.6%
18,O=C(Nc1nc(-c2ccccc2Cl)cs1)c1cc(-c2ccc(Br)cc2)nc2ccccc12,64.5%
19,CC[C@H](Nc1ncnc2nc[nH]c12)c1nc2cccc(CC(=O)c3ccc(C(=O)NO)cc3)c2c(=O)n1-c1ccccc1,97.6%

row,Compound,growth
1,CCSc1ccc(C2C(Br)C(=O)N2c2cc(OC)c(OC)c(OC)c2)cc1 (stereo not drawn),-1.6% (active)
2,C=CCn1c(SCC(=O)Nc2ccc(C(=O)/C=C/c3cc(OC)c(OC)c(OC)c3)cc2)nnc1-c1ccc(Cl)cc1,5.58% (active)
3,COC(=O)c1oc2c(C(=O)/C=C/c3ccc(OC)cc3)c(OCCCN3CCCCC3)ccc2c1C,6.56% (active)
4,C#C[C@@]1(O)[C@@H](CO)O[C@@H](n2cc(Cl)c3c(N)ccnc32)[C@@H]1O,75.6%
5,CN1CC=C(c2cc(NC(=O)Nc3ccc(Oc4ccnc(NC(=O)C5CC5)c4)c(F)c3)cc(C(F)(F)F)c2)CC1,-12.4% (active)
6,C=C(C)[C@@H]1CCC=C2CC[C@]3(C)[C@H](CC[C@@H]4[C@@]5(C)CCCNC(C)(C)[C@@H]5CC[C@]43C)[C@H]21,16.8%
7,COc1ccc(C(=O)c2cc(OC)c(C)c(OC)c2)cc1OC(=O)CCl,-17.2% (active)
8,COc1ccc(-c2[nH]c3ccccc3c2C=C(C#N)C#N)cc1,-34.6% (active)
9,CC(=O)c1cnc(-c2ccccc2)nc1CBr,86.4%
10,COc1ccc(-c2[nH]c3ccc(OC)cc3c2C=C(C#N)C#N)cc1,-62.5% (active)
11,NC(N)=NC(N)=Nc1cc2ccccc2c2ccccc12,68.9%
12,CCCCCOC(=O)c1ccccc1O,102%
13,COc1cc(C(=O)Nc2cc(OC)c3ccn(C)c3c2)cc2c1C[C@]1(C)CC[C@@H](O)C(C)(C)[C@H]1O2,-36.1% (active)
14,CC(=O)c1ccc(NC(=O)CSc2nnc(-c3cc(-c4ccc(Cl)cc4)nc4ccccc34)o2)cc1,85.5%
15,CC(=O)c1cc2c(N)c(C(=O)Nc3ccccn3)sc2nc1C,5.72% (active)
16,FC(F)(F)c1ccc2c(Nc3cccc(C4CC(c5ccccc5)=NN4c4ccc(Cl)cc4)c3)ccnc2c1 (stereo not drawn),38%
17,O=C1c2ccccc2C(=O)c2c1oc1c2c(=O)[nH]c2ccc(Cl)cc21,10.2%
18,CN(C)CCCn1c2c(c3cc(-c4ccco4)ccc3c1=O)C(=O)c1ccccc1-2,66.6%
19,Nc1c(C(=O)Nc2ccccc2)sc2nc3c(cc12)CN(C(=O)OCc1ccccc1)CC3,-8.75% (active)
